GC-A act: GC-A (human) enzyme activation; P16066; HEK293 GC-A cells, cGMP TR-FRET, EC30 ANP; 0% at EC30 ANP, 100% saturating ANP; activation, % at 10 µM; 370,000 compounds, 0.14% hits; in the data active = activation above about 40%
aDG glyco act: increases alpha dystroglycan glycosylation; activation, % at 10 µM; Pro5-aDG cells, alpha-DG glycosylation AlphaScreen (IIH6); 0% Pro5, 100% B10-LARGE cell signal; 360,000 compounds, 0.22% hits; AID 624168;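 active = activation of at least 8% versus controls, or a plate z-score of at least 8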;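 note: Pro5 are CHO cells carrying HIG-tagged alpha-DG that lacks glycosylation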
GC-B act: GC-B (human) receptor activation | AID 1920062 | 370,000 compounds, 0.11% hits | activation, % at 10 µM | HEK293-GC-B cells, CNP EC30, cGMP TR-FRET; 0% at EC30 CNP, 100% saturating CNP | P20594;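 active = activation at 10 µM reaching about 35% in either raw or pattern-adjusted values, limit read from the data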
FAS-TE inh: FAS thioesterase (human) inhibition; P49327; recombinant FAS-TE, OMFH fluorogenic substrate, fluorescence endpoint; inhibition, % at 15 µM; 360,000 compounds, 0.67% hits;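 active = compounds whose normalised, plate-corrected inhibition of enzyme fluorescence in the single-dose primary screen is 50% or more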;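 note: 0% = DMSO with enzyme and 100% = substrate without enzyme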
Target sequence (P49327 whole entry, looked up): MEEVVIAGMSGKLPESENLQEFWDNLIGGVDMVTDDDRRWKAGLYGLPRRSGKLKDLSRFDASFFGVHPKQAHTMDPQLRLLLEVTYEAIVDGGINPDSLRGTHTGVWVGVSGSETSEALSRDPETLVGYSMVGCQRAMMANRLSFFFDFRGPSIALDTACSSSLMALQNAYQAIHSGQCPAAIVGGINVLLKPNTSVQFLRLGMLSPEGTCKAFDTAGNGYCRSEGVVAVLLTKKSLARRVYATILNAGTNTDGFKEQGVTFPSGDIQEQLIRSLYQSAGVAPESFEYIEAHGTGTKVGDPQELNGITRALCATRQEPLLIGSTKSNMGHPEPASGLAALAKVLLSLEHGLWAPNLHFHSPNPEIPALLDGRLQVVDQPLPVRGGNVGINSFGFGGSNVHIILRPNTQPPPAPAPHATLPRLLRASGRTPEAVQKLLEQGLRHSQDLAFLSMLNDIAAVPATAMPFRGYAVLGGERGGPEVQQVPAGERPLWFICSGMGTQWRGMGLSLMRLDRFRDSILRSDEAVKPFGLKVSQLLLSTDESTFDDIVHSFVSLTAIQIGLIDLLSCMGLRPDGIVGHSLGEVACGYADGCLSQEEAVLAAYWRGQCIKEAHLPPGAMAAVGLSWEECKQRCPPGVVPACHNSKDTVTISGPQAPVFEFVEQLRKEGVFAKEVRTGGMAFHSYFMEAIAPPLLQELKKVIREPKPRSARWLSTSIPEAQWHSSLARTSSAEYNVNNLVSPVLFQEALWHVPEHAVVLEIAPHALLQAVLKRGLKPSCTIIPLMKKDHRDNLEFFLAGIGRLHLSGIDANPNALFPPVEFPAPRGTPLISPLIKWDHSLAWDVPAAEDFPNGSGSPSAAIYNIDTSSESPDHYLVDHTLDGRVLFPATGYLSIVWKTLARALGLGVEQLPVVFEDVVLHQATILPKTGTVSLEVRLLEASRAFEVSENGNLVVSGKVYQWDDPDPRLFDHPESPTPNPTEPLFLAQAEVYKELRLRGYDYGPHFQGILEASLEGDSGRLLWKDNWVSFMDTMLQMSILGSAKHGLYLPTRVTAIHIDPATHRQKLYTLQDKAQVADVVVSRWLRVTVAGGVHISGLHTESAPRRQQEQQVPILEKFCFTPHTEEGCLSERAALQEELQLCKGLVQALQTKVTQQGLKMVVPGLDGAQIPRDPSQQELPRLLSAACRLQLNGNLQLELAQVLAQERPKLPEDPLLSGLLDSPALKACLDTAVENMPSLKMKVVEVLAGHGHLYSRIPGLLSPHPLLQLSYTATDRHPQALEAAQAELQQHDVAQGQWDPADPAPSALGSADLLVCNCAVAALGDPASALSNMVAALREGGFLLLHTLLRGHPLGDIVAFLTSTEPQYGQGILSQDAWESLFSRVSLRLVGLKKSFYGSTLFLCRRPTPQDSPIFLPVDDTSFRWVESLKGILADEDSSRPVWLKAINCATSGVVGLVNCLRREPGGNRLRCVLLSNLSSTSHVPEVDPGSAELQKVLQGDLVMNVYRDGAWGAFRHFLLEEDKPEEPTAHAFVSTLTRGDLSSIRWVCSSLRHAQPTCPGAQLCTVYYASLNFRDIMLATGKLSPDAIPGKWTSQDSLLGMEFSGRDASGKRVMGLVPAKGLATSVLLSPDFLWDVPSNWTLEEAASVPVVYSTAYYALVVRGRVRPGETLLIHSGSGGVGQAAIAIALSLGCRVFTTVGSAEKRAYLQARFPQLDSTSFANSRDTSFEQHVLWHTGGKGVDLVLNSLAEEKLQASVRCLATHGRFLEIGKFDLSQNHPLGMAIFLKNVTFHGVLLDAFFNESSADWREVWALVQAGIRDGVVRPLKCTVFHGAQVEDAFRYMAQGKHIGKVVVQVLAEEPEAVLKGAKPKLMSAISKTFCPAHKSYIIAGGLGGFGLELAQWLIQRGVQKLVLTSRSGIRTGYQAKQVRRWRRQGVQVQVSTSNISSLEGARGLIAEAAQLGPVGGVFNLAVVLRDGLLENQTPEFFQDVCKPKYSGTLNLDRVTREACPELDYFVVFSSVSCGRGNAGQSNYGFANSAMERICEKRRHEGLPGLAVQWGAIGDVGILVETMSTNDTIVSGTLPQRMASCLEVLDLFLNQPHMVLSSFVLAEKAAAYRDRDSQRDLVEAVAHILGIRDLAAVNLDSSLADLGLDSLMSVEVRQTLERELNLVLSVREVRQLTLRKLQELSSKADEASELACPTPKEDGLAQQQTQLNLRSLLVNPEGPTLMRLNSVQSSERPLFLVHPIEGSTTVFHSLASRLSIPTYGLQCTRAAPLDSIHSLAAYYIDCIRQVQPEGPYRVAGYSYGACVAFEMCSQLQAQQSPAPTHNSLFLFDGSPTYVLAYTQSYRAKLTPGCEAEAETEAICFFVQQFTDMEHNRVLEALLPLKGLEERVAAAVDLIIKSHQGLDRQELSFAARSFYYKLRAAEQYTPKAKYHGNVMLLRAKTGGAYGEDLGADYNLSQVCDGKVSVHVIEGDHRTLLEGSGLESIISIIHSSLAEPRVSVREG
aDG conf: alpha-DG glycosylation activation, confirmation; shares compounds with aDG glyco act; Pro5-aDG cells, IIH6 AlphaLISA; scaled to LARGE-overexpressing B10 cells as 100%; activation, % at 10 µM (by protocol); 600 compounds, 17% hits;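 active = activation of at least 7% in one or more replicates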;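 note: cells exposed to compound for two days before detection; 0% = DMSO-treated Pro5 cells and 100% = DMSO-treated B10-LARGE cells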
Starred values were filed as active, the others as inactive. Rows were chosen to be rich in hits. Some 1.1% of all compounds tested hit in one or more screens of this group.

What do the screens show for `CCOC(=O)Cc1nc(N2CCN(CCO)CC2)c2c(C)c(C(=O)OCC)sc2n1`?
GC-A act: 5; GC-B act: 4

Results for CCOC(=O)N/N=C\c1ccc([N+](=O)[O-])s1 ?
GC-A act: -1; aDG glyco act: 6.5*; GC-B act: -1; FAS-TE inh: -11; aDG conf: 4.7*

How did CCn1c(SCC(=O)NC2(C#N)CCCCC2)nc2ccccc2c1=O do in these assays?
GC-A act: 5; aDG glyco act: 4.0*; GC-B act: 4; FAS-TE inh: -4; aDG conf: 0

What do the screens show for `COC(=O)C1=C(C)N(Cc2cccc(C(F)(F)F)c2)C(=NCc2ccc(C(F)(F)F)cc2)NC1c1ccccc1C(F)(F)F` (stereo not drawn)?
GC-A act: -4; GC-B act: 0

Results for COc1ccc(CC(=O)N/N=C/c2cccnc2)cc1OC ?
GC-A act: -3; aDG glyco act: 6.5*; GC-B act: 1; FAS-TE inh: -6; aDG conf: -1

Results for COc1ccc2c(Cl)c(-c3nnc(SCC(=O)c4ccccc4)n3C)sc2c1 ?
GC-A act: 2; aDG glyco act: 4.3*; GC-B act: 9; FAS-TE inh: 16; aDG conf: 1

How did O=C(COc1ccc(NS(=O)(=O)c2ccc(F)cc2)cc1)N1CCOCC1 do in these assays?
GC-A act: -2; aDG glyco act: 11*; GC-B act: -2; FAS-TE inh: 0; aDG conf: -1

How did CCN1CCc2c(sc(NC(=O)c3ccc(S(=O)(=O)N4CCCCCC4)cc3)c2C(=O)NC)C1 do in these assays?
GC-A act: 0; aDG glyco act: 26*; GC-B act: 3; FAS-TE inh: -1; aDG conf: 0

How did Cc1ccc(NC(=O)/C(=C\c2ccc([N+](=O)[O-])cc2)NC(=O)c2ccccc2)cc1 do in these assays?
GC-A act: -1; aDG glyco act: 0; GC-B act: -1; FAS-TE inh: 20

Results for COCCNC(=S)N/N=C(\C)c1ccc(O)cc1 ?
GC-A act: -5; aDG glyco act: 7.4*; GC-B act: -4; FAS-TE inh: -5; aDG conf: 0

How did CCc1c(C(=O)N/N=C/c2ccc(OCc3ccc(F)cc3)c(OC)c2)nnn1-c1nonc1N do in these assays?
GC-A act: 3; aDG glyco act: 3.5*; GC-B act: 6; FAS-TE inh: 18; aDG conf: 2

What do the screens show for `CC(C)N1CCN(c2ccc(OCC3COC(Cn4cncn4)(c4ccc(Cl)cc4Cl)O3)cc2)CC1` (stereo not drawn)?
GC-A act: 0; aDG glyco act: 21*; GC-B act: 1; FAS-TE inh: -5; aDG conf: 9.9*

Results for COc1ccc(-n2c(SCC(=O)Nc3cc(C)c(NC(=O)c4ccccc4)cc3OC)nnc2-c2ccco2)cc1 ?
GC-A act: -1; GC-B act: -7

What do the screens show for `CN1C(=O)[C@@]2(O[C@H]3C=CC=CN3C3=C2C(=O)CCC3)c2cccc(Br)c21`?
GC-A act: -1; GC-B act: 4

What do the screens show for `CN(C)C(=O)CCc1ccc2c3c([nH]c2c1)[C@]1(CCC2CCCC2)[C@@H](C(=O)N2CCOCC2)C[C@H](CC(=O)NCCCn2ccnc2)C(=O)N1CC3`?
GC-A act: 6; aDG glyco act: 0; GC-B act: 3; FAS-TE inh: 7

Results for CCN1CCc2c(sc(NC(=O)c3ccc(S(=O)(=O)N4CCOCC4)cc3)c2C(N)=O)C1 ?
GC-A act: -2; aDG glyco act: 88*; GC-B act: -6; FAS-TE inh: -8; aDG conf: 3

Results for COC(=O)[C@]12C[C@H](CC(=O)N3CCN(C(=O)C4CC4)CC3)C(=O)N(Cc3ccc(Cl)cc3Cl)C1=C[C@H](COCc1ccccc1)O[C@@H]2C ?
GC-A act: -3; GC-B act: 8

What do the screens show for `Cc1nc2cc(NC(=O)c3ccc([N+](=O)[O-])s3)ccc2s1`?
GC-A act: -4; aDG glyco act: 11*; GC-B act: 3; FAS-TE inh: 2; aDG conf: 5.1*

What do the screens show for `C=CCNCC(=O)N1N=C(c2ccc3ccccc3c2)CC1c1ccc(OC)cc1` (stereo not drawn)?
GC-A act: -7; aDG glyco act: 5.8*; GC-B act: -6; FAS-TE inh: 4; aDG conf: 1

How did COC(=O)[C@]12C[C@H](CC(=O)NCCCCc3ccccc3)C(=O)N(Cc3ccco3)C1=C[C@H](COCc1ccccc1)O[C@@H]2C do in these assays?
GC-A act: -6; GC-B act: -3

What do the screens show for `COc1ccccc1C(=O)NC1CCCCN(C)C1=O` (stereo not drawn)?
GC-A act: -2; GC-B act: -1

How did NS(=O)(=O)c1ccc(NC(=O)N2c3ccccc3Sc3ccccc32)cc1 do in these assays?
GC-A act: -11; GC-B act: -3

How did CNC(=O)/C(C#N)=C\c1cc(C)n(-c2ccc(N3CCOCC3)cc2)c1C do in these assays?
GC-A act: 8; aDG glyco act: -1; GC-B act: 2; FAS-TE inh: -1

How did C[C@@H]1CN(c2ccc(N3CCNC[C@H]3C)cc2C#N)CCN1Cc1ccccc1 do in these assays?
GC-A act: 4; GC-B act: 1

What do the screens show for `CN(C(=O)c1ccc(NC(=O)Cc2cccc(NC(=O)C3CCCN(S(=O)(=O)c4cccc([N+](=O)[O-])c4)C3)c2)cc1)C1CC1` (stereo not drawn)?
GC-A act: 3; aDG glyco act: 0; GC-B act: 0; FAS-TE inh: 28

Results for COc1ccc(NC(=O)NC[C@@H]2CC[C@@H](Cc3ccc(-c4ccccc4)cc3)O2)cc1 ?
GC-A act: 0; aDG glyco act: 6.4*; GC-B act: 0; FAS-TE inh: 10; aDG conf: 1

What do the screens show for `CCNC(=O)OCCN1C(=O)CCC12CCC(c1ccc(Cl)cc1)CC2` (stereo not drawn)?
GC-A act: -1; GC-B act: -15

Results for COCc1ccc(C(=O)Nc2cccc(S(=O)(=O)N(C)c3ccccc3)c2)cc1 ?
GC-A act: 0; aDG glyco act: 1; GC-B act: 7; FAS-TE inh: 14

What do the screens show for `Cc1nc(SCC(=O)Nc2cc(C(N)=O)cc(C(N)=O)c2)c2c(C)c(C)sc2n1`?
GC-A act: 2; aDG glyco act: 9.0*; GC-B act: -1; FAS-TE inh: -4; aDG conf: 13*

How did Cn1c(=N)n(CC(=O)c2ccc(F)cc2)c2ccccc21 do in these assays?
GC-A act: 2; aDG glyco act: 3.8*; GC-B act: -2; FAS-TE inh: -4; aDG conf: 3

What do the screens show for `CC(C)Oc1cc(F)ccc1-c1cc(C(=O)Nc2ccc(C(C)C)cc2)[nH]n1`?
GC-A act: -3; aDG glyco act: 12*; GC-B act: -1; FAS-TE inh: 18; aDG conf: 0

From PubChem
